Assay results as given in the supplement of paper PMC11624193, “Coupling cellular drug-target engagement to downstream pharmacology with CeTEAM” (Nature Communications, 2024).
Where a name gives a salt, the structure may show the parent alone. Unmarked numbers belong to inactive results.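 The calls were made as follows: active = log2 fold change beyond 2 SD from the library mean after excluding viability outliers; inactive = within 2 SD.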

The compounds below were run against PARP1 L713F-nLuc biosensor (HCT116) (UniProt P09874) (assay: PARP1 L713F-nLuc/akaLuc ratio relative to DMSO control (biosensor stabilization) (fold change); higher = more PARP1 biosensor stabilization (target engagement / stabilizer), active = hit call of the paper). Settings: stock concentration (mM; final µM = stock mM x 1): 10; 24 h.
Chain of PARP1 L713F-nLuc biosensor (HCT116) (P09874 whole entry L713F, looked up): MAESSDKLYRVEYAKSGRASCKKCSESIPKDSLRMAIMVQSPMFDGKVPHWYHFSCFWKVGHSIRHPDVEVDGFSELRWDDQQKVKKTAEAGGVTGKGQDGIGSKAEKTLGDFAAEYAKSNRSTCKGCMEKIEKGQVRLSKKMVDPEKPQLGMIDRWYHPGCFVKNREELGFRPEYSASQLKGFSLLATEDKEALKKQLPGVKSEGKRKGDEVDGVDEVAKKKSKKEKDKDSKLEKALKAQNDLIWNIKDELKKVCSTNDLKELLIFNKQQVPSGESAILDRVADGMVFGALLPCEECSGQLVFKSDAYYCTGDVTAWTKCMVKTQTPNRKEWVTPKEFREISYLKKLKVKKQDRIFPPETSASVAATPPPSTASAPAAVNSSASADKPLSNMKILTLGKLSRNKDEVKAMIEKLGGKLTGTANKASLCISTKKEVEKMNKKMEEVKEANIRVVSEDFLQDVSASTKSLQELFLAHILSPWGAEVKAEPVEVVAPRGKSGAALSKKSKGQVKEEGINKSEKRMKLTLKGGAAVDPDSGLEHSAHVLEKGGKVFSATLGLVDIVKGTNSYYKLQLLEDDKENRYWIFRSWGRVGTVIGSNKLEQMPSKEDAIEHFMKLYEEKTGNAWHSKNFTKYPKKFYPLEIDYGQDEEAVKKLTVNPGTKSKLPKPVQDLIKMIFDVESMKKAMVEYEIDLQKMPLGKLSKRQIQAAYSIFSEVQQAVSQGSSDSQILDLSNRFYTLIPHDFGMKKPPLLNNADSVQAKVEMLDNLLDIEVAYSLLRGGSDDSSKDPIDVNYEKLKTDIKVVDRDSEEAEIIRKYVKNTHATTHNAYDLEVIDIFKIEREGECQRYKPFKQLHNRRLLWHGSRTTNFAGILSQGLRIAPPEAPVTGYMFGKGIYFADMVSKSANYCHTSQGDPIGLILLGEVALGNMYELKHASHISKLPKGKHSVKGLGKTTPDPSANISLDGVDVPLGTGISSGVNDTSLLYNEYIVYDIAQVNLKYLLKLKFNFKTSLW

Compound	PARP1 L713F-nLuc/akaLuc ratio
O=C(Nc1ccc(Cl)cc1)c1cc2ccccc2cc1OP(=O)(O)O	1.35
O=[N+]([O-])c1c(Nc2cc(F)cc(Cl)c2)ccc2nonc12	1.45
C=CC(=O)Nc1cccc(Nc2nc(Nc3ccc(OCCOC)cc3)ncc2F)c1 [Spebrutinib (CC-292, AVL-292)]	0.464
Cn1cncc1[C@@](N)(c1ccc(Cl)cc1)c1ccc2c(c1)c(-c1cccc(Cl)c1)cc(=O)n2C [Tipifarnib]	0.456
NS(=O)(=O)NCCNc1nonc1/C(=N/O)Nc1ccc(F)c(Br)c1	0.587
CNc1nc(NC2CCN(Cc3ccc4c(cc(C#N)n4CC45CC(NC=O)(C4)C5)c3C)CC2)c2cc(CC(F)(F)F)sc2n1	1.38
Clc1cc2c(NC3CCCC3)nnc(-c3ccncc3)c2cc1Cl	0.888
COCC(=O)Nc1cc(Sc2ccccc2)ccc1N=C(NC(=O)OC)NC(=O)OC [Febantel]	1.6
CC1(N)CCN(c2cccnc2NC(=O)c2nc(-c3ncccc3C(F)(F)F)cnc2N)CC1 [Darovasertib]	0.6
CN(C)C(=N)NC(=N)N [Metformin (hydrochloride)]	0.94
Nc1nc2cc(-c3ccc4ncc(C(=O)N5CCOCC5)n4c3)ccc2o1 [Serabelisib (INK-1117,MLN-1117,TAK-117)]	1.31
NNc1nncc2ccccc12 [Hydralazine (hydrochloride)]	0.617
O=C1COc2c(CCNCCN(C(=O)CCNCCc3ccc(Cl)c(Cl)c3)C3CCCCC3)ccc(O)c2N1 [AZ505 (ditrifluoroacetate)]	0.634
C[C@@H]1CCN(C(=O)CC#N)C[C@@H]1N(C)c1ncnc2[nH]ccc12	0.783
COc1cc2nccc(Oc3ccc(NC(=O)NC4CC4)c(Cl)c3)c2cc1C(N)=O [Lenvatinib (E7080)]	0.673
Cc1ccc(C(=O)Nc2cccc(C(F)(F)F)c2)cc1Nc1nc(-c2cccnc2)nc2c1cnn2C	0.656
CN(C)C[C@@H]1CCn2cc(c3ccccc32)C2=C(C(=O)NC2=O)c2cn(c3ccccc23)CCO1	0.636
O=C(O)c1cccc(CN2C(=O)/C(=C(\c3ccccc3)c3ccc(Cl)cc3)c3ccccc32)c1	1.18
CC(C)(CCCCCC(O)CCCCCC(C)(C)C(=O)O)C(=O)O [Bempedoic acid]	1.02

Compound	PARP1 L713F-nLuc/akaLuc ratio
NCCNc1ccc(NCCN)c2c1C(=O)c1ccncc1C2=O [Pixantrone Maleate]	1.15
CCN(CC)C(=S)SSC(=S)N(CC)CC [Disulfiram]	0.658
CC(=O)N1CCC(Nc2cc(C(=O)NC[C@H](O)CN3CCc4ccccc4C3)ncn2)CC1	0.707
COc1cc(N2CCC(N3CCN(C)CC3)CC2)ccc1Nc1ncnc(Nc2ccccc2S(=O)(=O)C(C)C)n1	0.97
CC(C)(C#N)c1cc(Cn2cncn2)cc(C(C)(C)C#N)c1 [Anastrozole]	0.888
C=CC(=O)N1C[C@H](Nc2ncnc3[nH]ccc23)CC[C@@H]1C [Ritlecitinib]	1.01
CC(C)N(C(=O)c1cc(F)ccc1Oc1cncnc1N1CC2(CCN(CC3CCC(NS(C)(=O)=O)CC3)CC2)C1)C(C)C (configuration not stated)	0.677
O=C(Nc1ccc(O)c(C(=O)O)c1)c1cccc(NC(=O)c2ccco2)c1	1.19
CN(C)CCCNC(=O)c1ccc(-c2cc(O)c3ncccc3c2)cc1	0.5
O=C1COc2c(CCNCCN(C(=O)CCNCCc3ccc(Cl)c(Cl)c3)C3CCCCC3)ccc(O)c2N1	1.16
Cc1cc(Nc2nc(CC3(C(=O)O)CCN(C(=O)c4cccc(Cl)c4Cl)CC3)ccc2F)n[nH]1	1.6
O=C(O)CC[C@H](O)C(=O)O [L-2-Hydroxyglutaric acid (disodium)]	1.2
O=C(NN=Cc1c(O)ccc2ccccc12)c1ccncc1	0.653
S=c1[nH]cnc2nc[nH]c12 [Mercaptopurine (6-MP)]	2.51
N#Cc1ccc(-c2cnc3[nH]cc(NC(=O)c4cccnc4)c3c2)cc1	0.668
Nc1nc(N)c2nc(-c3cccc(O)c3)c(-c3cccc(O)c3)nc2n1	1.46
C=C(c1ccc(C(=O)O)cc1)c1cc2c(cc1C)C(C)(C)CCC2(C)C [Bexarotene]	0.719
NC(=O)c1cc(F)cc2c1C(=O)N(C1CCN(C3CCC(F)(F)CC3)CC1)C2	6 (active)
